The whole screen tested about 410,000 compounds, of which about 310 (0.076%) were called active. Not shown: some 2% with an inconclusive outcome. Calls come from the whole dose curve; as a rule, active = well fitted activation curve with a large enough effect; inconclusive = small, poorly fitted or top-dose-only effect, or another doubt; inactive = no such curve, though single readings can be large or run the other way. For the sample, actives were picked, then their nearest neighbours and some compounds at random.
Each molecule was assayed against Parathyroid hormone/parathyroid hormone-related peptide receptor (Homo sapiens) (UniProt Q03431) (assay: qHTS for PTHR1 Agonists: Primary Screen). Details: HEK293 GP2 PTHR1 cells, GloSensor cAMP luminescence, 1 h; series mostly up to 115 µM; activation: at the top concentration.
Chain of Parathyroid hormone/parathyroid hormone-related peptide receptor (Homo sapiens) (Q03431 whole entry, looked up): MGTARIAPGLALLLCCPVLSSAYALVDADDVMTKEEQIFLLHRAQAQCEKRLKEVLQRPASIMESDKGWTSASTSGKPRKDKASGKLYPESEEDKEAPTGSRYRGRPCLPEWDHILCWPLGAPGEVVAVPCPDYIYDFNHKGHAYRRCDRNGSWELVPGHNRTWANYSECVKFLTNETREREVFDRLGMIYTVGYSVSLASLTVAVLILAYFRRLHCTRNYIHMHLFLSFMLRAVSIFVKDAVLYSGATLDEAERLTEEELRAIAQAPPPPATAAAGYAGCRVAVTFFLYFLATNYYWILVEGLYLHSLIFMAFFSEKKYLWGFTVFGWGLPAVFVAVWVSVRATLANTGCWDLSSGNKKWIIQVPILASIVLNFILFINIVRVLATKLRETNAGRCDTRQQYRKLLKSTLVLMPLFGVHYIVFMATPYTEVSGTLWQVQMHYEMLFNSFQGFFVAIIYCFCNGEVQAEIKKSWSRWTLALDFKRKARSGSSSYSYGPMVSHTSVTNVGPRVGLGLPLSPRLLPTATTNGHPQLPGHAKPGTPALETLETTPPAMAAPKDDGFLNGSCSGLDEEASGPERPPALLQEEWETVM
Text: The goal of the proposed studies is to discover new compounds that act as potent agonists on the parathyroid hormone receptor type-1 (PTHR1). The PTHR1 plays critical roles in maintaining blood calcium and phosphate levels, as well as in controlling bone remodeling. PTHR1 agonists could thus be useful for treating diseases such as hypoparathyroidism and osteoporosis. In the former disease, an agonist drug would help maintain normal blood calcium and phosphate levels under conditions of parathyroid hormone deficiency. In the latter disease, an agonist drug would stimulate new bone formation and thus reduce the risk of fracture, under conditions of bone fragility, as occurs in aging.
To that end, we performed a quantitative high-throughput screening (qHTS) of the Molecular Libraries Probe Centers Network (MLPCN) compound libraries at the NIH Chemical Genomics Center (NCGC) for the parathyroid hormone receptor type-1 (PTHR1) using a unique HEK-293-derived cell line (GP2) that expresses the PTHR1 and a glosensor cAMP reporter construct.
NIH Molecular Libraries Probe Production Centers Network [MLPCN]
NIH Chemical Genomics Center [NCGC]
Assay Submitter (PI): Thomas Gardella, Massachusetts General Hospital
4 microL are dispensed into a 1536-well micro plate to yield 3,000 cells/well. The plates are then incubated overnight, after which 4 microL of 0.5 mM of BIoTium Luciferin plus 0.5 mM IBMX are added. They are then incubated at 37 degree for one hour before 23 nL of compounds are added through pinning and then incubated at 37 degree again for another hour. After the plates are kept at room temperature for 15 min before they are read on the ViewLux to measure luminescence.
Note: nearly all actives have a fitted effect of over 55% in size.

outcome, inactive:
O=C(NCCCO)c1nn(-c2ccc(Cl)cc2)nc1CO
CC(=O)N1c2ccc(S(=O)(=O)N3CCCCCC3)cc2CC1C(=O)NCc1ccccc1C (configuration not stated)
Cc1oc2ccc(O)c(CN3CCOCC3)c2c1C(=O)Nc1cccc(Cl)c1C
Cc1oc2ncnc(N3CCCCC3)c2c1C(=O)N1CCN(c2cccc(Cl)c2)CC1
O=C(CCS(=O)(=O)c1cc(Br)cc2c1N(C(=O)C1CC1)CC2)Nc1ccc(C(F)(F)F)cc1
C=Cc1ccc(Cn2c(C(=O)O)c(CNC3CCCC3)c3ccc(C)cc32)cc1
CCCn1c2ccccc2c2cnn(CC(=O)NCCCN3CCCCC3CC)c(=O)c21 (configuration not stated)
O=C(CSc1nccn1Cc1ccc(F)cc1)NCc1ccccc1
CC1CCN(S(=O)(=O)c2ccc3c(c2)N(CC(=O)NCc2ccccc2Cl)C(=O)CO3)CC1
COC(=O)c1cc(NC(=O)CCc2c(C)nc3c4c(C)cc(C)nc4nn3c2C)cc(C(=O)OC)c1
CCCS(=O)(=O)N1CCC(n2c(C(F)(F)F)nc3cccnc32)CC1
CCOc1ccccc1CNC(=O)c1ccc(-n2c(C)cc3c2CCC(C)C3)cc1 (configuration not stated)
NS(=O)(=O)c1ccc(CCNC(=O)CCCCCn2c(=O)[nH]c3ccccc3c2=O)cc1
COc1ccc2c(c1)c(=O)c(C(=O)c1ccccc1)cn2CC(=O)Nc1ccc2c(c1)OCCO2
Cc1ccccc1-c1nc(SCC(=O)N(C)c2ccccc2)c2c(=O)n(C)c(=O)n(C)c2n1
Cc1ccccc1CSc1nc2c([nH]c3ccccc32)c(=O)n1C
CCN(CC)S(=O)(=O)c1ccc2c(c1)N(CC(=O)NCc1ccccc1)C(=O)CS2
CCc1ccc(NC(=O)CCS(=O)(=O)c2cc3c(cc2Cl)NC(=O)CO3)cc1
O=S(=O)(NCCS(=O)(=O)N1CCN(c2ccccc2)CC1)c1ccc(Cl)cc1
COc1ccc(OC)c(CNC(=O)CN2C(=O)CCn3nc(-c4cn(C)c5ccccc45)cc32)c1
Cc1cc(C)cc(NC(=O)Cn2nc(N3CCN(c4ccccc4)CC3)ccc2=O)c1
CCCCNC(=O)c1cc(-c2ccc(Cl)c(Cl)c2)on1

activation, inactive:
CCCN1CCN(CCCNC(=O)Cn2nc(CC)n3c(cc4occc43)c2=O)CC1 11.6%
CCc1nn(CC(=O)N2CCN(c3ccc(Cl)cc3)CC2)c(=O)c2cc3occc3n12 -30.1%
COc1ccc2c(c1)c(N1CCCC1=O)c(C(=O)Nc1ccc(OC)c(Cl)c1)n2C -20.4%
Cc1ccc(C(=O)Nc2c(C(=O)NC(C)(C)C)oc3ccccc23)cc1 -7.11%
CC1CCCN(c2csc3ccc(F)cc3c2=O)C1 (configuration not stated) -3.67%
CCCn1c2ccccc2c2cnn(CC(=O)NCC3CCN(Cc4ccc(C)cc4)CC3)c(=O)c21 -10.4%
CCOC(=O)c1c(NC(=O)Cc2coc3ccc(CC)cc23)sc2c1CCC2 -14%
Cc1nc(SCC(=O)Nc2ccc(C(=O)O)cc2)n[nH]1 -16.7%
CCOC(=O)c1c(C)[nH]c(CCC(=O)NCCCN2CCN(c3cccc(Cl)c3)CC2)c1C -20.8%
Cc1[nH]c2ccccc2c1C(c1ccccc1)c1cccs1 (configuration not stated) -5.12%
Cc1ccc(C)c(N2CCN(S(=O)(=O)c3ccc4c(c3)C(C(C)C)C(=O)N4)CC2)c1 (configuration not stated) -24.8%
Cc1ccc(C)n1-c1nnc(N2CCC(C(=O)NCc3ccccc3Cl)CC2)s1 -14.9%
Cc1ccc(SCC(=O)Nc2ccc3oc(-c4ccccc4F)nc3c2)cc1 -7.35%
O=S(=O)(NCC(c1ccco1)N1CCOCC1)c1cc(F)ccc1F (configuration not stated) -8.69%
CCOc1ccc(CNC(=O)C2CCCN(S(=O)(=O)N(CC)c3ccc(OCC)cc3)C2)cc1 (configuration not stated) -6.06%
COc1cccc(-c2n[nH]c3c2C(c2cccc(O)c2)N(C)C3=O)c1 (configuration not stated) -24.7%
Fc1ccc(-n2ncc3c(Nc4ccc(Oc5ccccc5)cc4)ncnc32)cc1 -2.25%
COc1ccc(OCCn2cc(C(=O)C3CCCCC3)c3ccccc32)cc1 -19%
Cc1cccc(N2CCN(C(=O)Cn3ncc4c5ccccc5n(C)c4c3=O)CC2C)c1 (configuration not stated) -6.58%
CCCC12CN3CC(CCC)(CN(C1)C3c1c[nH]c3ccc(OC)cc13)C2=O (configuration not stated) -51.8%
COc1ccccc1C(=O)OCc1cc(=O)n2nc(-c3cccs3)sc2n1 -22.8%
CCOc1cc(C2C(C(=O)Nc3ccc(OC)cc3)=C(C)Nc3nc(SC)nn32)ccc1O (configuration not stated) 2.91%
CCN(CC)C(=O)CSc1nc2cc3c(cc2c(=O)n1CCCC(=O)NCc1ccc2c(c1)OCO2)OCO3 -15.7%
CCOc1ccc(-c2cc(C)n3nc(C(=O)Nc4ccc(C)c(C)c4)cc3n2)cc1 -13.2%
COc1ccc(C)cc1NC(=O)C(=O)NCCc1sc(-c2cccc(C)c2)nc1C -8.34%

Reference: PubChem BioAssay AID743266 (National Center for Advancing Translational Sciences (NCATS), 2014)
